High-throughput results (PubChem BioAssay)
In the library only some 11% were active in any assay of this set; here they are far more common.
Pf growth 48h – Primary qHTS for delayed death inhibitors of the malarial parasite plastid, 48 hour incubation; P. falciparum luciferase growth in erythrocytes, 48 h; actives 5.9% (n = 310,000); Potency, µM (highest dose often 28.7 µM), for the others: at the highest dose activity change, negative = inhibition, most hits filed as inhibitors; AID 504832, 2011; note: % is set by controls: 0 for no effect and ±100 for the full control effect
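Parasite viability was followed by luminescence of a genomically integrated firefly luciferase. Cultures held 0.1% parasitemia at 2% hematocrit (final), incubated under 5% CO2 at 37 C.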
NS1 inh – qHTS Assay for Inhibitors of Influenza NS1 Protein Function; Potency, µM (top dose mostly 46.1 µM), for the others: top-dose activity, positive = more growth; actives 0.4% (n = 270,000); calls by dose curve; note: actives are rising curves; nearly all actives have a fitted effect of over 50% in size
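In this qHTS, NS1 from influenza A is expressed in budding yeast, where it slows growth. Cells are switched from glucose to 2% galactose medium (pH 6.0, -URA), treated with compound, and growth recovery is read at OD600.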
AMA1 RON2 block – qHTS for Inhibitors of AMA1-RON; Towards Development of Antimalarial Drug Lead: Primary Screen; Plasmodium falciparum AMA1 (3D7) - RON2 peptide interaction; AlphaScreen AMA1-biotinylated RON2 peptide binding; Potency, µM (series often up to 58.2 µM), for inactives: at the highest dose activity change, negative = inhibition, most hits filed as inhibitors; actives 0.2% (n = 360,000); AID 720542, 2013;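 note: 0% = vehicle wells and -100% = peptide control; nearly all actives have a fitted effect of over 45% in size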
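AMA1 (3D7) with his tag at 25 nM final met compounds first, then biotinylated RON2 peptide at 25 nM; detection used donor plus acceptor beads, 10 µg/mL apiece, read by AlphaScreen after 30 min at room temperature.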
Sm TGR block – qHTS Assay for the Inhibitors of Schistosoma Mansoni Peroxiredoxins | Schistosoma mansoni thioredoxin glutathione reductase (TGR), Q962Y6 | purified TGR, DTNB reduction, TNB absorbance 405 nm | Potency, µM (highest dose often 114 µM), for the others: top-dose activity change, negative = inhibition, most hits filed as inhibitors | actives 3% (n = 360,000) | AID 485364, 2010; note: % is set by controls: 0 for no effect and ±100 for the full control effect; nearly all actives have a fitted effect of over 60% in size
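Kinetic colorimetric format: TGR-catalysed, NADPH-driven DTNB reduction monitored via TNB absorbance. Enzyme dispensed at 20 nM; compound exposure 15 min at room temperature before reaction start.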
Pf growth 96h – Primary qHTS for delayed death inhibitors of the malarial parasite plastid, 96 hour incubation; AID 504834, 2011; P. falciparum luciferase reporter growth, 96 h; actives 6.9% (n = 320,000); Potency, µM (doses to about 28.7 µM), without a hit: at the top dose activity change, negative = inhibition, usual class: inhibitors; note: % is set by controls: 0 for no effect and ±100 for the full control effect
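Erythrocytes infected with luciferase-expressing P. falciparum were dispensed at 2% hematocrit and 0.05% parasitemia (final), then incubated with compounds 96 hours at 37 C in 5% CO2. Luminescence after detection reagent addition reported growth.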
* marks the source's active call; other numbers are inactive results; u = inconclusive; x = no result given. Unless noted, calls come from the whole dose curve; as a rule, active = well fitted curve in the direction sought with a large enough effect; inconclusive = small, poorly fitted or top-dose-only effect, or another doubt; inactive = no such curve, though single readings can be large; an effect the other way counts as inactive or inconclusive. Potency is the fitted concentration of half-maximal effect.

SMILES	Pf growth 48h	NS1 inh	AMA1 RON2 block	Sm TGR block	Pf growth 96h
COc1ccccc1/C=N/NC(=O)c1ccccc1Cl	-3.8%	x	-0.9%	18.5%	-0.3%
CCCCCn1c(=O)[nH]c2cc(C(=O)N3CCN(c4cc(Cl)ccc4C)CC3)ccc2c1=O	x	x	x	-2.5%	x
CCOc1cccc(N2C(=O)/C(=C/c3ccco3)C(=O)NC2=S)c1	-14.9%	u	u	u	-20.6%
N#Cc1nc(Cc2cccc3ccccc23)oc1NCc1ccco1	u	-87.5%	-26.9%	u	u
COc1ccc(CCNc2nc3ccccc3n3nnnc23)cc1OC	x	-12.2%	41.8%	0.0%	7.0%
CCOc1cc(/C=C2\COc3ccccc3C2=O)cc(Br)c1OCC(=O)N(C)C	u	-44.2%	-13.4%	11.2µM*	10.4µM*
O=C(O)CCNC(=O)/C(=C/c1ccco1)NC(=O)c1ccco1	-6.0%	9.4%	57.5%	-24.0%	u
CCOc1ccccc1N1CCN(c2ncnc3scc(-c4ccc(OC)cc4)c23)CC1	5.86µM*	-1.6%	-3.5%	12.2%	u
Cc1ccccc1C(=O)Nc1sc(C)c(C)c1C(=O)c1ccccc1	u	8.8%	-28.7%	10.2%	u
CCCSc1nnc(NC(=O)CSc2sc3c(O)cc(=O)[nH]c3c2C#N)s1	17.8%	17.2%	-16.1%	39.8µM*	15.8%
COc1ccc(C2OC34CCCCC3C(C#N)(C#N)C2(C#N)C(=N)O4)cc1 (stereo not given)	u	7.4%	7.8%	39.8µM*	8.6%
COc1ccc(S(=O)(=O)N2CCCCC2)cc1NC(=O)Cc1c[nH]c2ccccc12	u	u	-8.2%	-1.2%	8.28µM*
CCC1c2ccc(C)n2CCN1C(=O)Nc1ccccc1C(=O)OC (stereo not given)	5.22µM*	13.7%	24.1%	-31.7%	145.8%
CCN(CC)C1CCS(=O)(=O)C1 (stereo not given)	37.3%	x	-17.9%	2.5%	0.185µM*
COc1ccc(/C=N\NC(=O)c2ccccc2)cc1COc1ccccc1	u	-4.9%	15.3%	-0.2%	11.7µM*
Cc1ccccc1SCC(=O)Nc1cc(C(F)(F)F)ccc1N1CCOCC1	2.08µM*	x	-0.5%	-2.9%	4.65µM*
C=CCn1c(SCC(=O)Nc2cc(C)on2)nc2sc(C)c(C)c2c1=O	x	3.8%	0.0%	0.0%	-19.2%
O=C(CN1CCCC1)Nc1ccc([N+](=O)[O-])cc1	3.8%	8.6%	46.1%	13.2%	-9.6%
Cc1sc2ncnc(Sc3ccccc3C(=O)Nc3ccc(C#N)cc3)c2c1C	10.4µM*	7.6%	-12.5%	6.3%	u
CCOc1ccc(NC(=O)C2Cc3ccccc3CN2S(=O)(=O)CC)cc1 (stereo not given)	u	x	0.9%	-9.5%	u
CN(CC(=O)Nc1cc(S(=O)(=O)N2CCCCCC2)ccc1Cl)Cc1ccc2c(c1)OCO2	11.7µM*	x	4.0%	-4.9%	u
CC(=O)N1CCN(Cc2nc3cc(NC(=O)Nc4ccccc4)ccc3n2C)CC1	8.0%	-3.8%	16.2%	-1.1%	17.0%
O=C(CSc1nc(O)cc(=O)n1-c1ccccc1)Nc1ccc2c3c(cccc13)CC2	u	u	-14.1%	1.9%	8.28µM*
COc1ccc(OCCNC(=O)c2ccc(C)cc2)cc1	-10.1%	-2.4%	-1.9%	19.7%	2.94µM*
CC1Cc2ccccc2N1C(=O)CSc1nc(-c2ccccc2)cs1 (stereo not given)	u	18.3%	4.9%	-2.2%	10.4µM*
SMILES	Pf growth 48h	NS1 inh	AMA1 RON2 block	Sm TGR block	Pf growth 96h
CC(C)[C@H](N[C@@H](C)c1ccccc1)c1c(O)ccc2ccccc12	2.94µM*	3.9%	-4.9%	-15.3%	u
COc1ccc(Cl)cc1NC(=O)Cn1nc(C(F)(F)F)c2c1CCCC2	x	x	x	1.2%	x
CC1Cc2ccccc2N1C(=O)CSc1nccc(=O)[nH]1 (stereo not given)	7.7%	2.8%	-1.7%	0.0%	35.6%
COC(=O)c1ccc2c(c1)C(C)(C)C(/C=C/c1ccc(OC)c(OC)c1OC)=[N+]2C	2.33µM*	-9.4%	-5.5%	-47.9%	2.33µM*
Cc1ccc2cc(C(c3nnnn3C(C)(C)C)N3CCCCCC3)c(=O)[nH]c2c1 (stereo not given)	u	11.0%	8.7%	11.2µM*	u
CCC1NC(C(=O)O)Cc2c1[nH]c1ccccc21 (stereo not given)	-21.3%	x	11.4%	39.8µM*	15.1%
Cc1nn(-c2ccc(N3CCCC3)nn2)c(C)c1CCC(=O)N1CCN(c2ccc(F)cc2)CC1	x	x	x	4.1%	x
Cc1cc(C)c(S(=O)(=O)N2CCN(c3ccc([N+](=O)[O-])c(-n4nc(C)cc4C)c3)CC2)c(C)c1	4.15µM*	8.8%	-19.4%	1.1%	1.31µM*
CCOC(=O)N/N=C/c1c(C)nn(-c2ccccc2Cl)c1Cl	u	-5.1%	11.2%	3.5%	10.4µM*
Cc1noc(C)c1C(=O)N1CCC1(C)C(=O)NS(=O)(=O)c1ccc(Cl)cc1 (stereo not given)	x	x	8.0%	x	x
O=C1c2cccc3cccc(c23)C(=O)N1OS(=O)(=O)c1ccc(Cl)cc1	0.3%	6.9%	12.9%	-14.5%	122.8%
Cc1ccccc1CNC(=O)CCCn1c(=O)c2cccn2c2cccnc21	x	x	x	-1.6%	x
CC(=O)Nc1c(Cl)c(Cl)c2c(c1Cl)Cc1cc(Cl)ccc1-2	x	x	0.6%	x	x
Cc1ccc(S(=O)(=O)N2CCOCC2)cc1NC(=O)CN1CCN(C)CC1	-21.8%	x	12.2%	-1.5%	-22.8%
CCc1c(C)sc(NC(=O)c2cc3nc(-c4ccc(OC)cc4)cc(C(F)(F)F)n3n2)c1C(=O)OC	x	x	x	-4.5%	x
CCOc1ccc(NC(=O)c2cccc(S(=O)(=O)NCc3cccnc3)c2)cc1	x	x	-1.4%	x	x
CC(C)CN(C)Cc1c(C(=O)N2CCc3ccccc3C2)nc2ccc(Cl)cn12	7.38µM*	-5.9%	-22.0%	-4.2%	u
CCOC(=O)C1CCN(Cc2nnc(-c3ccccc3C)o2)CC1	-4.8%	-3.9%	11.5%	13.7%	11.8%
CC(=O)c1ccc2noc(-c3ccccc3)c2c1	-22.5%	-6.3%	-12.6%	-1.7%	262.5%
Cc1nn(CCO)c2nc(-c3cccs3)cc(C(F)(F)F)c12	4.2%	27.4%	-13.6%	25.1µM*	-0.3%
CCOC(=O)C(C)n1cnc2c(nnn2Cc2ccc(Cl)cc2)c1=O (stereo not given)	x	-10.5%	5.8%	5.0%	8.28µM*
